Assay results as given in PubChem BioAssay (NCATS).
“And” between values parts separate entries of the source, which are not always exact repeats. Equal entries are not always repeated. Unmarked numbers belong to inactive results. Inconclusive results are not listed. Where a call stands in place of a potency, no number is given. The source made the active and inactive calls. Unless noted, calls follow the shape of the dose curve; as a rule, active = well fitted curve in the direction sought with a large enough effect; inconclusive = small, poorly fitted or top-dose-only effect, or another doubt; inactive = no such curve, though single readings can be large; an effect the other way counts as inactive or inconclusive. Where a SMILES comes first, the peptide text is derived from it. [ ]: non-standard residue; d: D form. ξ: configuration not given here. ξLac(3-iPr) = CC(C)CC(O)C(=O)O; NMeV = CN[CH](C(=O)O)C(C)C; NMeA = CN[CH](C)C(=O)O; βAla = NCCC(=O)O

Key:
[1] = P-glycoprotein substrates identified in KB-8-5-11 adenocarcinoma cell line, qHTS therapeutic library screen (AID 1346987); also: nearly all actives have a fitted effect of over 65% in size; also: potency is read from the fitted curve at half-maximal effect
Procedure, shortened: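 KB-8-5-11: colchicine-selected sub-line of KB-3-1 over-expressing P-gp; assay medium lacked colchicine. 72 h drug exposure at 37 degree C, CellTiter-Glo.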

[2] = tested on: Zika virus NS2B-NS3 protease (linked construct); assay: Primary screen NINDS Rhodamine qHTS for Zika virus inhibitors (AID 1347160); also: nearly all actives have a fitted effect of over 55% in size
Procedure, shortened: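 Kinetic fluorescence (Ex 480 nm, Em 540 nm) over 15 min with 1.5 microM Rhodamine110 peptide and 25 nM linked protease.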

[3] = target: Calcium and integrin-binding protein 1 (Homo sapiens) (UniProt Q99828); assay: Primary qHTS for Identification of Calcium Integrin Binding Protein 1 (CIB1) Competitor (AID 1508620);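 also: GST tagged CIB1 binding a fluorescein labelled alphaIIb integrin peptide tracer; top concentration of the series differs between compounds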
Procedure, shortened: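 CIB1-GST (1 uM final) and compound incubated 15 min at room temperature before adding FITC-alphaIIb peptide tracer (100 nM final). Competition for binding read by fluorescence polarization (ex 480, em 540) after another 15 min at room temperature.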

[4] = Primary qHTS for inhibitors of nuclear receptor binding SET domain protein 2 (NSD2) in an isogenic RCH-ACV NSD2 p.E1099K mutant (9B) (AID 1645876); also: nearly all actives have a fitted effect of over 70% in size; also: potency is read from the fitted curve at half-maximal effect
[5] = target: Glutathione peroxidase 1 (Homo sapiens) (UniProt P07203); assay: Primary qHTS Assay for Inhibitors of Recombinant Selenoprotein Glutathione Peroxidase 1 (GPX1) (AID 1845191); also: nearly all actives have a fitted effect of over 65% in size
Procedure, shortened: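 10 nM GPX1 + cpd, 30 min RT; start w/ 1 mM GSH, 0.5 mM cumene hydroperoxide, 0.5 mM NADPH, 100 nM GR, 0.01% BSA; buffer 50 mM Tris-HCl pH 7.5, 2 mM EDTA, 150 mM NaCl; Fl 340/450, 0 & 15 min.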

[6] = target: Phospholipid hydroperoxide glutathione peroxidase GPX4 (Homo sapiens) (UniProt P36969); assay: Primary qHTS Assay for Inhibitors of Recombinant Selenoprotein Glutathione Peroxidase 4 (GPX4) (AID 1845192); also: nearly all actives have a fitted effect of over 65% in size
Procedure, shortened: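 NADPH consumption, followed by fluorescence at 340/450 nm between 0 and 15 min, reports GPX4 activity via coupled glutathione reductase (100 nM). Enzyme 200 nM was pre-exposed to compound 30 min; 0.5 mM cumene hydroperoxide and 1 mM GSH served as substrates.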

[7] = target: Luciferin 4-monooxygenase (Photinus pyralis) (UniProt P08659); assay: Primary firefly luciferase (FLuc) qHTS assay for identification of artifact compounds. (AID 1845220); conditions: outcome: dose series up to 54.1 µM unless noted; also: nearly all actives have a fitted effect of over 60% in size
Procedure, shortened: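 Compounds sat 15 min at room temperature with 10 uM luciferin and 10 uM ATP (pH 7.6 Tris acetate). Firefly luciferase (10 nM final) was then added, and luminescence was read 5 min later. Data normalized to no-enzyme and DMSO controls were Hill-fitted.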

[8] = tested on: Nanoluciferase (engineered Oplophorus gracilirostris luciferase); assay: Primary Nanoluciferase (NLuc) qHTS assay for identification of artifact compounds. (AID 1845222)
Procedure, shortened: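 Luminescence from secreted NLuc (filtered, 1:55-diluted S16 cell medium) read 5 min after Nano-Glo substrate; compounds preincubated 15 min, RT. Hill fits of inhibition normalized to DMSO and no-enzyme.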

[9] = tested on: HeLa; assay: Primary qHTS to identify gynecologic anti-cancer compounds using libraries of approved drugs and bioactive compounds (AID 1345084); conditions: Gynecologic cancer cell panel viability, ATPlite luminescence, 48 h; series mostly up to 57.5 µM; also: nearly all actives have a fitted effect of over 55% in size; also: potency is read from the fitted curve at half-maximal effect
Procedure, shortened: (§1)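 Luminescence from the ATPlite ATP-monitoring reagent indicates viable cell number; lower signal means cytotoxicity. Cells received compound 16 h after seeding and were exposed for 48 h across five concentrations.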

[10] = tested on: OV90; assay: as above; conditions: Gynecologic cancer cell panel viability, ATPlite luminescence, 48 h; series mostly up to 57.5 µM
Procedure, shortened: as §1

[11] = tested on: JEG-3; assay: as above; conditions: Gynecologic cancer cell panel viability, ATPlite luminescence, 48 h; series mostly up to 57.5 µM
Procedure, shortened: as §1

[12] = tested on: KB-3-1; assay: Cytotoxic Profiling of Annotated Libraries Using Quantitative High-Throughput Screening (AID 1296008); conditions: Five cell lines viability, CellTiter-Glo ATP luminescence, 48-72 h; max response: hits give low values; also: nearly all actives have a fitted effect of over 60% in size; also: potency is read from the fitted curve at half-maximal effect
Procedure, shortened: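 Cytotoxicity was measured as CellTiter-Glo ATP luminescence, read after 10 min at room temperature. Compound treatment of the cells lasted 48 or 72 hr at 37 degrees Celsius in a qHTS format.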

[13] = tested on: CRL-7250; assay: qHTS assay to identify novel small-molecules to repurpose for Merkel cell carcinoma treatment (AID 1296009); conditions: MCC and control cell lines, CellTiter-Glo viability, 72 h; series mostly up to 92 µM; also: potency is read from the fitted curve at half-maximal effect; nearly all actives have a fitted effect of over 60% in size
Procedure, shortened: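 After compound transfer in DMSO, plates were kept 72 hr at 37 degree celsius. Luminescent ATP signal from CellTiter-Glo served as viability measure, normalized against DMSO and no-cell controls.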

[14] = qHTS Assay for Identifying Gametocytocidal Compounds (AID 743244); also: potency is read from the fitted curve at half-maximal effect;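 as to max response: actives lower the fluorescent signal which means gametocytes are killed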; conditions: P. falciparum 3D7 stage III-V gametocytes, alamarBlue, 72 h; max response: hits give low values
Procedure, shortened: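 Compounds are pinned into medium, gametocytes (stage III–V, 3D7, 20,000 cells/well) added, and plates held 72 h at 37 °C in 5% CO2. AlamarBlue follows for 24 h before fluorescence reading.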

[15] = tested on: astro; assay: Drug repurposing screens with cells derived from glioblastoma tumor samples (AID 1345199); conditions: viability, ATP luminescence, 48 h; series mostly up to 45.9 µM; also: nearly all actives have a fitted effect of over 40% in size; also: potency is read from the fitted curve at half-maximal effect
Procedure, shortened: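 Four patient lines of CD133+ GBM neurospheres were screened at several concentrations; hits were retested in those lines plus three slower-growing GBM lines, using 48-hour treatment and ATP-based viability.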

[16] = Cytotoxicity counterscreen for inhibitors of SARS-CoV-2 cell entry (AID 1645845; calls by dose curve; also: nearly all actives have a fitted effect of over 50% in size)
Procedure, shortened: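 48 h compound treatment (after 1 h preincubation), HEK293-ACE2 cells, 37 C/5% CO2; ATP luminescence endpoint; normalized to cell wells and media blanks.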

Sequence of Phospholipid hydroperoxide glutathione peroxidase GPX4 (Homo sapiens) (P36969 whole entry, looked up): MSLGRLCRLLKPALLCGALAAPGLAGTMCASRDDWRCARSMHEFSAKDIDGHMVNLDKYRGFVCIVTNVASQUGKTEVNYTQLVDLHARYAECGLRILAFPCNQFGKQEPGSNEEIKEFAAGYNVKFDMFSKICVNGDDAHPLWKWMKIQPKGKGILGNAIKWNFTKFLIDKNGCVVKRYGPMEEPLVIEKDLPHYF
Sequence of Calcium and integrin-binding protein 1 (Homo sapiens) (Q99828 whole entry, looked up): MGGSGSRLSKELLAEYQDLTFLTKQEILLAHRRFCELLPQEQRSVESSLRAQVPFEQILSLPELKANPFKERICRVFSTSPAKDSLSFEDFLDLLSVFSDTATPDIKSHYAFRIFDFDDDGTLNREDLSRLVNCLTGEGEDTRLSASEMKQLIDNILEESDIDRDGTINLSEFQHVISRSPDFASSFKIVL
Sequence of Glutathione peroxidase 1 (Homo sapiens) (P07203 whole entry, looked up): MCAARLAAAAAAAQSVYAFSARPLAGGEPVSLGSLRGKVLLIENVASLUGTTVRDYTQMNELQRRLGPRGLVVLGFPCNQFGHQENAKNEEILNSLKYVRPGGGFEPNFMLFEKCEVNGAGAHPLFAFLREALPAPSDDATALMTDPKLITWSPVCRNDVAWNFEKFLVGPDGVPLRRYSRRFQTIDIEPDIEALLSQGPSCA

CCC(C)C1NC(=O)C2CCCN2C(=O)C(CC(C)C)OC(=O)CCNC(=O)C(C)N(C)C(=O)C(C(C)C)N(C)C1=O (centres undefined) (cyclo([ξLac(3-iPr)]PI[NMeV][NMeA][βAla]); configuration not given here)
Potency [1]: inactive
Potency [2]: inactive
Potency [3]: inactive
Potency [4]: 2.71 µM (active)
Potency [5]: inactive
Potency [6]: inactive
outcome [7]: inactive
Potency [8]: inactive
Potency [9]: inactive
Potency [10]: 3.98 µM (active)

Cc1ccccc1C1=CCN(C)CC1
Potency [1]: inactive
Potency [2]: inactive
Potency [3]: inactive
Potency [4]: inactive
Potency [5]: inactive
Potency [6]: inactive
Potency [8]: inactive
Potency [9]: inactive
Potency [11]: inactive
Potency [10]: inactive

C[C@@H]1O[C@@H](O[C@H]2CC[C@@]3(C)C(CC[C@@H]4C3CC[C@]3(C)[C@@H](C5=CC(=O)OC5)CC[C@]43O)C2)[C@H](O)[C@H](O)[C@H]1O (some centres undefined)
Potency [1]: 0.709 µM (active)
Potency [2]: inactive
Potency [4]: 0.2 µM (active)
Potency [5]: inactive
Potency [6]: inactive
outcome [7]: inactive [at 25.7 µM]
Potency [8]: inactive
Potency [9]: 2 µM (active)
Potency [10]: 5.62 µM (active)

OC(CNc1ccccc1)Cn1c2ccc(Br)cc2c2cc(Br)ccc21 (centres undefined)
Potency [3]: inactive
Potency [5]: inactive
Potency [6]: inactive
outcome [7]: inactive
Potency [8]: inactive
max response [12]: -15.3%
Potency [9]: inactive
Potency [11]: inactive
Potency [10]: inactive

CC[C@H]1/C=C\C=C/C[C@@H](C)[C@H](O)[C@@](C)(O)C(=O)[C@@H](C)[C@H](O)[C@@H](C)C(=O)[C@@H](C)[C@H](O)[C@@H](C)/C=C\C(=O)O[C@@H]2[C@H](C)[C@H](CC1)O[C@]1(CC[C@H](C)[C@H](C[C@@H](C)O)O1)[C@H]2C
Potency [2]: inactive
Potency [3]: inactive
Potency [4]: 0.742 µM (active)
Potency [5]: inactive
Potency [6]: inactive
outcome [7]: inactive
Potency [8]: inactive
Potency [10]: inactive

Cc1sc2c(c1C)C(c1ccc(Cl)cc1)=NC(CC(=O)OC(C)(C)C)c1nnc(C)n1-2 (centres undefined)
Potency [1]: 1.16 µM (active)
Potency [2]: inactive
Potency [3]: inactive
Potency [4]: 0.183 µM (active)
Potency [6]: inactive
outcome [7]: inactive
Potency [8]: inactive
Potency [11]: inactive
Potency [10]: inactive

CC1CCCCCC(=O)c2c(O)cc(O)cc2CC(=O)O1 (centres undefined)
Potency [1]: inactive
Potency [2]: inactive
Potency [3]: inactive
Potency [5]: inactive
Potency [6]: inactive
Potency [8]: inactive
max response [12]: -18.6%
Potency [9]: inactive
Potency [11]: inactive
Potency [10]: inactive

CC(=O)OC[C@]12C[C@H](OC(C)=O)C(C)=C[C@H]1O[C@@H]1[C@H](O)[C@@H](O)[C@@]2(C)[C@]12CO2
Potency [1]: 0.904 µM (active)
Potency [2]: inactive
Potency [3]: inactive
Potency [4]: 0.101 µM (active)
Potency [5]: inactive
Potency [6]: inactive
outcome [7]: inactive
Potency [8]: inactive
Potency [12]: 0.18 µM (active)
Potency [11]: 5.62 µM (active)
Potency [10]: 3.16 µM (active)

Fc1cc(F)c2c(c1)[C@H]1C=CC[C@H]1C(c1cccnc1)N2 (some centres undefined)
Potency [1]: 4.61 µM (active)
Potency [2]: inactive
Potency [3]: inactive
Potency [4]: 6.49 µM (active)
Potency [5]: inactive
Potency [6]: inactive
outcome [7]: inactive
Potency [8]: inactive
Potency [12]: 4.11 µM (active)
Potency [13]: 4.61 µM (active)
Potency [9]: 14.1 µM (active)
Potency [11]: 25.1 µM (active)

C/C=C(\CC)C(=O)NC(N)=O
max response [14]: -0.86%
Potency [1]: inactive
max response [12]: -1.21%
Potency [15]: inactive

N#Cc1ccc(N2CCN(C(=O)COc3ccc4[nH]cc(CCN)c4c3)CC2)cc1
Potency [1]: inactive
Potency [2]: inactive
Potency [3]: inactive
Potency [5]: inactive
Potency [6]: inactive
outcome [7]: inactive
Potency [8]: inactive
max response [12]: -19.2%
Potency [9]: inactive
Potency [11]: inactive
Potency [10]: inactive

C1CN(P2(N3CC3)=NP(N3CC3)(N3CC3)=NP(N3CC3)(N3CC3)=N2)CCO1 (centres undefined)
max response [14]: -9.28%
Potency [1]: inactive
max response [12]: 42.2%
Potency [15]: inactive

CN[C@@]1(c2ccccc2Cl)CCCCC1=O
max response [14]: 0.413%
Potency [1]: inactive
max response [12]: -16.7%
Potency [15]: inactive

COc1cc(C[C@H](C)N)c(OC)cc1Br
max response [14]: -8.52%
Potency [1]: inactive
max response [12]: -6.95%
Potency [15]: inactive

CC(N)Cc1ccc2c(c1)OCO2 (centres undefined)
max response [14]: -8.54%
Potency [1]: inactive
max response [12]: -15.3%
Potency [15]: inactive

COC(=O)c1ccccc1C(=O)OC
max response [14]: -14.6%
Potency [1]: inactive
max response [12]: 3.72%

Oc1cc[c]([Hg][Cl])cc1
Potency [14]: 3.55 µM (active) and 2.82 µM (active)
Potency [1]: 5.8 µM (active) and 6.51 µM (active)
Potency [12]: 6.51 µM (active)
Potency [15]: 3.16 µM (active) and 5.62 µM (active)

C[C@H]1[C@H]2Cc3ccc(O)cc3[C@]1(C)CCN2CCc1ccccc1
max response [12]: -3.9%

O.O.O.O=C([O-])C(O)C(O)C(=O)[O-].O=C([O-])C(O)C(O)C(=O)[O-].[K+].[K+].[Sb].[Sb] (centres undefined)
Potency [14]: 708 nM (active)
Potency [1]: 8.2 µM (active)
max response [12]: -33.9%

CCC(=O)O[C@H]1[C@@H](N2CCCCC2)C[C@H]2[C@@H]3CC[C@H]4C[C@H](OC(C)=O)[C@@H](N5CCCCC5)C[C@]4(C)[C@H]3CC[C@@]21C
Potency [1]: inactive
max response [12]: -10.6%
Potency [15]: inactive

CCOC(=O)C1(c2ccccc2)CCCN(C)CC1 (centres undefined)
max response [14]: 9.62%
Potency [1]: inactive
Potency [16]: inactive
Potency [5]: inactive
Potency [6]: inactive
max response [12]: -5.26%
Potency [15]: inactive

CCc1cc(OC)c(C[C@@H](C)N)cc1OC
max response [14]: 0.694%
Potency [1]: inactive
max response [12]: -13.5%
Potency [15]: inactive
